The results in this text go back to PubChem BioAssay (EPA / NIEHS).

The nature of assay [1]: TOX21_p53_BLA_p2_viability: Viability Assessment in the Tox21 HCT-116 p53 Agonism Beta-lactamase Assay, Phase 2 (AID 2283591).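 Also: compound exposure lasted 16 h at 37 °C; actives lower the ATP signal meaning cytotoxicity.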 The essentials: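 Cytotoxicity readout: CellTiter-Glo ATP luminescence, 30 min at room temperature, after the beta-lactamase read. Cells were HCT116 exposed 16 h at 37C to compounds pin-transferred at 217-fold dilution from DMSO stocks.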
A short description of assay [2]: TOX21_p53_BLA_p3_viability: Viability Assessment in the Tox21 HCT-116 p53 Agonism Beta-lactamase Assay, Phase 3 (AID 2283593).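 Also: cells exposed to compound for 16 h before reading.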 In a few lines:
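Cellular ATP was quantified by CellTiter-Glo luminescence, read after 30 min at room temperature. Beforehand, HCT116 cells (4000/well) received compound 5 h post-seeding, 217-fold diluted from DMSO, then incubated 16 h at 37C.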

Assay [3] has as its target Cellular tumor antigen p53 (Homo sapiens) (UniProt P04637). The assay can be described thus: TOX21_p53_BLA_p3_ratio: Tox21 HCT-116 p53 Agonism Beta-lactamase Assay, Ratio, Phase 3 (AID 2283596). In a few lines: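 Cells were seeded at 4000/well, rested 5 h at 37C, then dosed with DMSO compound solutions (217-fold dilution) for 16 h. CCF4-AM substrate was loaded for 2 h at room temperature, and the 460/530 nm emission ratio was fitted for gain of signal versus DMSO.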

Assay [4] can be described thus: TOX21_p53_BLA_p4_viability: Viability Assessment in the Tox21 HCT-116 p53 Agonism Beta-lactamase Assay, Phase 4 (AID 2283597).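 Also: hits lower the luminescence signal meaning cytotoxicity.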 The essentials: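 Cytotoxicity as reduced cellular ATP (CellTiter-Glo luminescence, 30 min room temperature), measured in the same wells following the CCF4 FRET p53 reading. Human HCT-116 cells received compounds in DMSO (217-fold dilution) for 16 h.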

Assay [5] addresses Cellular tumor antigen p53 (Homo sapiens) (UniProt P04637). The assay can be described thus: TOX21_p53_BLA_p5_ratio: Tox21 HCT-116 p53 Agonism Beta-lactamase Assay, Ratio, Phase 5 (AID 2283599). In a few lines: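 Beta-lactamase reporter ratio (blue 460 nm over green 530 nm, 405 nm excitation) after 2 h CCF4-AM loading, in HCT-116 cells exposed 16 h at 37 C to compounds pinned at 217-fold dilution. Increases relative to DMSO baseline scored.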

Assay [6] can be described thus: TOX21_p53_BLA_p5_viability: Viability Assessment in the Tox21 HCT-116 p53 Agonism Beta-lactamase Assay, Phase 5 (AID 2283600). In a few lines:
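Viability came from CellTiter-Glo ATP luminescence, read after 30 min at room temperature. Before this, HCT-116 p53-bla cells (4000/well) had 16 hours of compound exposure at 37C, with DMSO stocks diluted 217-fold on transfer.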

Assay [7] addresses Cellular tumor antigen p53 (Homo sapiens) (UniProt P04637). The assay is described as follows: TOX21_p53_BLA_p4_ratio: Tox21 HCT-116 p53 Agonism Beta-lactamase Assay, Ratio, Phase 4 (AID 2283601). The essentials: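 Signal is the blue/green (460nm/530nm) ratio of cleaved versus uncleaved CCF4-AM substrate, read after 2 h substrate loading. Cells were HCT116 carrying the p53-responsive beta-lactamase reporter, dosed 16 h at 37C, 5% CO2; CellTiter-Glo measured in parallel.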

Assay [8] in a line: Tanguay_ZF_120hpf_YSE_legacy: (Legacy) Oregon State University Tanguay Lab 120 Hour Post-fertilization zebrafish Assay for Yolk Sac Edema (AID 2283634). The essentials: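 Presence or absence of yolk sac edema was recorded at 120 hpf in surviving larvae. These were wild-type Tropical 5D embryos, chorion removed at 4 hpf, held in static exposure at 28C from 6 hpf with 0.64% DMSO vehicle.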

Assay [9] in a line: Tanguay_ZF_120hpf_AXIS_legacy: (Legacy) Oregon State University Tanguay Lab 120 Hour Post-fertilization zebrafish Assay for Body Axis Malformation (AID 2283635). The essentials: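 Binary scoring of axis defects at 120 hpf under brightfield, fitted positive versus DMSO. Tropical 5D embryos, chorion removed by pronase at 4 hpf, were singly exposed in sealed, dark plates at 28C from 6 hpf; DMSO 0.64% final.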

A short description of assay [10]: Tanguay_ZF_120hpf_EYE_legacy: (Legacy) Oregon State University Tanguay Lab 120 Hour Post-fertilization zebrafish Assay for Eye Malformation (AID 2283636).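 Also: binary presence or absence of eye malformation scored by brightfield in 120 hpf larvae.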 In a few lines:
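Binary brightfield scoring of eye defects at 120 hpf after static exposure from 6 hpf of single pronase-dechorionated wild-type embryos (28C, 0.64% DMSO). Non-mortality endpoints omitted where embryos died; fit vs DMSO.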

Assay [11] is described as follows: Tanguay_ZF_120hpf_JAW_legacy: (Legacy) Oregon State University Tanguay Lab 120 Hour Post-fertilization zebrafish Assay for Jaw Malformation (AID 2283638). In a few lines: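 Binary jaw-malformation call at 120 hpf by brightfield microscopy. Embryos (Tropical 5D strain, chorion removed at 4 hpf) were dosed statically at 6 hpf, one per well, at 28C with 0.64% DMSO. Embryos that died were not scored.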

The nature of assay [12]: Tanguay_ZF_120hpf_OTIC_legacy: (Legacy) Oregon State University Tanguay Lab 120 Hour Post-fertilization zebrafish Assay for Otic Vesicle Malformation (AID 2283639). In a few lines: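 Binary scoring of otic vesicle defects at 120 hpf in zebrafish (Tropical 5D) held under static exposure at 28C, sealed and shaded, with final DMSO 0.64%. Embryos dying by 24 or 120 hpf excluded; fitted positively against DMSO.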

A short description of assay [13]: Tanguay_ZF_120hpf_PE_legacy: (Legacy) Oregon State University Tanguay Lab 120 Hour Post-fertilization zebrafish Assay for Pericardial Edema (AID 2283640). The essentials:
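Scoring was binary, by brightfield microscopy at 120 hpf, and skipped where mortality occurred. Wild-type embryos were kept under sealed, foil-covered static exposure at 28C in 0.64% (vol/vol) DMSO.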

Assay [14] can be described thus: Tanguay_ZF_120hpf_SOMI_legacy: (Legacy) Oregon State University Tanguay Lab 120 Hour Post-fertilization zebrafish Assay for Somite Malformation (AID 2283647). In a few lines:
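Binary somite-defect scoring at 120 hpf, omitted for embryos that died, in wild-type (Tropical 5D) zebrafish with chorion removed by pronase at 4 hpf; static exposure began 6 hpf, single embryos per well, 28C, 0.64% DMSO; fitted positive versus DMSO.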

The nature of assay [15]: Tanguay_ZF_120hpf_PFIN_legacy: (Legacy) Oregon State University Tanguay Lab 120 Hour Post-fertilization zebrafish Assay for Pectoral Fin Malformation (AID 2283648).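 Also: each larva judged yes or no for fin defect by brightfield with dead larvae skipped.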 The essentials:
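Pectoral fin malformation was recorded as a binary endpoint at 120 hpf in wild-type Tropical 5D larvae, which had been dechorionated and exposed statically from 6 hpf at 28C in 0.64% DMSO. Dead embryos were excluded.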

Assay [16] can be described thus: Tanguay_ZF_120hpf_CFIN_legacy: (Legacy) Oregon State University Tanguay Lab 120 Hour Post-fertilization zebrafish Assay for Caudal Fin Malformation (AID 2283649). The essentials: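 Binary brightfield scoring of caudal fin defects at 120 hpf after static, light-shielded exposure at 28C from 6 hpf. Tropical 5D embryos, chorion removed with pronase at 4 hpf, final DMSO 0.64%.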

The nature of assay [17]: Tanguay_ZF_120hpf_MORT_legacy: (Legacy) Oregon State University Tanguay Lab 120 Hour Post-fertilization zebrafish Assay for Mortality (AID 2283633). In a few lines:
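Static waterborne exposure from 6 to 120 hpf at 28C of single dechorionated wild-type (5D) embryos per well, 0.64% DMSO final. Death recorded present/absent by brightfield at 24 and 120 hpf.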

A short description of assay [18]: Tanguay_ZF_120hpf_BRAI_legacy: (Legacy) Oregon State University Tanguay Lab 120 Hour Post-fertilization zebrafish Assay for Brain Malformation (AID 2283641). In a few lines:
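Binary brightfield scoring of brain malformation at 120 hpf in Tropical 5D larvae held under static exposure at 28C (0.64% v/v DMSO), non-mortality endpoints skipped if dead. Positive control: 5uM trimethyltin chloride; fit versus DMSO.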

Assay [19] can be described thus: Tanguay_ZF_120hpf_SNOU_legacy: (Legacy) Oregon State University Tanguay Lab 120 Hour Post-fertilization zebrafish Assay for Snout Malformation (AID 2283637). The essentials: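 Binary snout-malformation call at 120 hpf in wild-type 5D embryos, chorion removed by pronase, under static exposure from 6 hpf at 28C (0.64% DMSO). Embryos dying by 24 or 120 hpf excluded.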

“And” between values parts separate entries of the source, which are not always exact repeats. Equal values may be shown once. Inconclusive results are not listed. A structure can be active in one record and inactive in another. The source made the active and inactive calls. The calls were made as follows: active = hit-call score of the fitted dose curve at least 0.9, where 1 is the maximum; inconclusive = response in the unintended direction; inactive = score below 0.9.

Cellular tumor antigen p53 (Homo sapiens), sequence (P04637 whole entry, looked up): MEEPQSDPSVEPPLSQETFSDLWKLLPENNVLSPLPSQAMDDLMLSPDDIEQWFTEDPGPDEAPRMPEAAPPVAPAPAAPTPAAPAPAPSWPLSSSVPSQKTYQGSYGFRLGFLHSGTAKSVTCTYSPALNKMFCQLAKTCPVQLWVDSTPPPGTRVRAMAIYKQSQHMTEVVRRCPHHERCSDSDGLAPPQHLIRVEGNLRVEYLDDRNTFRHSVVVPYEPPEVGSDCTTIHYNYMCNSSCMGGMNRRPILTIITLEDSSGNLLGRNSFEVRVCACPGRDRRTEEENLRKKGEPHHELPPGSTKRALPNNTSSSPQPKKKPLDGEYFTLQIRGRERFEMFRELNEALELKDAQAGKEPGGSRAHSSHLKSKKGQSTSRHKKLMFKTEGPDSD

In the case of `CCC(C)c1ccc(O)cc1` (stereo unspecified), the call in assay [1], in [2], in assay [3], in assay [4], in assay [5] and in assay [6] was inactive. In addition, the result in assay [7], in assay [8], in assay [9], in assay [10], in [11] and in [12] was inactive. Also, the molecule was classed as inactive in assay [13], in assay [14], in [15] and in assay [16].
With `C[N+](C)(C)CC1CO1` (stereo unspecified), the result in [1], in assay [2], in assay [3], in [5], in [6] and in assay [7] was inactive. Further, the molecule was classed as inactive in assay [8], in [11], in [12], in assay [13], in assay [14] and in assay [16].
Take `O=[N+]([O-])c1ccc(Oc2ccc(Cl)cc2Cl)cc1`: the molecule was classed as inactive in [1], in [2], in assay [3], in assay [4], in assay [5] and in assay [6]. In addition, the outcome in assay [7], in [17], in assay [8], in [9], in assay [10] and in [12] was inactive. Further, the molecule was called inactive in assay [13], in assay [18], in assay [14], in [15] and in assay [16].
For `COP(=S)(OC)SCN1C(=O)c2ccccc2C1=O`, the molecule was classed as inactive in [1], in assay [2], in assay [3], in assay [4], in assay [5] and in assay [6]. The result in [7], in assay [8], in assay [9], in assay [10], in assay [19] and in [11] was inactive. Further, the molecule was called inactive in [12], in assay [13], in assay [18], in [14], in assay [15] and in assay [16].
Take `Clc1ccc(C(c2ccc(Cl)cc2)C(Cl)(Cl)Cl)cc1`: the AC50 in assay [1] is 46.1 µM (active) and 46.4 µM (active) and 23 µM (active); in [2], 77.1 µM (active) and 30.7 µM (active); in [4] it was 30.7 µM (active); in [5] it was 82.5 µM (active) and 43.3 µM (active); in [6], 68.3 µM (active) and 31.9 µM (active). Also, the molecule was classed as inactive in [2], in [3], in assay [4], in assay [5], in assay [6] and in [7]. Also, the molecule was called inactive in assay [8], in assay [9], in assay [19], in assay [11], in assay [12] and in [13]. Besides, the call in [14], in [15] and in assay [16] was inactive.
Consider `CCN(CC)N=O`, for which the molecule was called inactive in assay [1], in assay [2], in [3], in [4], in [5] and in assay [6]. In addition, the result in [7], in [17], in assay [8], in assay [9], in assay [10] and in assay [19] was inactive. Moreover, the result in assay [11], in assay [12], in assay [13], in [18], in assay [14] and in assay [15] was inactive. Besides, the molecule was called inactive in assay [16].
Consider `Nc1ccc(Cl)cc1N`, for which the outcome in [1], in [2], in assay [3], in assay [4], in assay [5] and in assay [6] was inactive. Besides, the result in assay [7], in assay [8], in [9], in assay [10], in assay [19] and in assay [11] was inactive. In addition, the outcome in assay [12], in [13], in [18], in [14], in assay [15] and in assay [16] was inactive. The AC50 in assay [5] is 74.7 µM (active).
For the molecule `Nc1cc(Cl)cc(C(=O)O)c1Cl`, the outcome in [1], in assay [2], in assay [3], in assay [4], in [5] and in [6] was inactive. In addition, the result in assay [7], in [8], in [9], in assay [10], in [11] and in assay [13] was inactive. Further, the call in assay [14], in [15] and in [16] was inactive.
